Reference: PubChem BioAssay AID457 (Sanford-Burnham Center for Chemical Genomics, 2006)
About 20 (0.2%) of roughly 10,000 compounds were called active. The rule behind the calls is not given here. Not all results are given here.

Assay: boosters of cytokine-driven VCAM-1 levels – imaging, high-content imaging, pooled HUVEC, TNFa stimulus (AID 457)
Details: TNFa-induced VCAM-1 immunofluorescence imaging; concentration not given here

augmentation, inactive:
COCCNC(=O)CN1CCN(C(c2ccccc2)c2ccccc2)CC1
Cc1ccc(CN2CCN(C(=O)C3CCC3)CC2)cc1
Cc1cc(NC(=O)CCOc2ccccc2)no1
COc1ccc(N2C(=O)C3CCCN3C2c2ccc(F)cc2)cc1Cl (stereo unspecified)
O=c1c2cnn(-c3ccccc3)c2ncn1/N=C/c1ccncc1
COC(=O)c1[nH]c2ccc(C)cc2c1NC(=O)CN1CCN(C(=O)c2ccccc2)CC1
CC1Cc2cc(/C(O)=C3/C(=O)C(=O)N(CCN4CCOCC4)C3c3cccc(O)c3)ccc2O1 (stereo unspecified)
Clc1ccc(-c2nnc3sc(-c4ccc(Br)o4)nn23)cc1
CCCCN(CCCNC(=O)C1CCN(S(=O)(=O)CC)CC1)c1ccccc1
CS(=O)(=O)N(CC(=O)N1CCN(c2cccc(Cl)c2)CC1)C1CCCCC1
CC1CCN(CCCNC(=O)c2coc3nc4ccccc4nc23)CC1
COc1ccc(-c2nnc(SCC#N)o2)cc1
O=C(CSc1nnnn1-c1ccc2c(c1)OCO2)NCc1cccs1
CCOC(=O)N1CCN(C(=O)c2csc3c2CCCCC3)CC1
Cc1cccc(-n2ncc3c(NCc4ccccn4)ncnc32)c1
CCCN(CCC)C(=O)c1c(C)[nH]c(C(=O)OCC)c1C
CCOC(=O)c1ccc2nc(C)c3c(c2c1)OC(C)C3 (stereo unspecified)
Cc1c(NC(=O)C2CCCNC2=O)c(=O)n(-c2ccccc2)n1C (stereo unspecified)
O=C1CC(c2ccccc2)Cc2nc(N3CCc4ccccc43)ncc21 (stereo unspecified)
CC(=O)N1CCN(c2ccc(S(=O)(=O)N3CCCCC3)cn2)CC1
COc1cc(OC)cc(-c2nc3cc(C)ccc3o2)c1
CC1CN(C(=O)CSc2nnc(-c3ccc(Cl)cc3)n2C)CC(C)O1 (stereo unspecified)
CCCOc1ccccc1NC(=O)c1ccc(N)cc1
C=CCSc1ncccc1C(=O)O
CCN(CCNC(=O)C1CCN(S(=O)(=O)CC)CC1)c1ccccc1
Cc1oc2cc3c(C(=O)OCCN(C)C)c(C)oc3cc2c1C(=O)OCCN(C)C
Cc1nc(CNS(=O)(=O)c2cccc(F)c2)cs1
CCN(CC)c1ccc2c(c1)CCCN2
Cc1onc(-c2ccccc2)c1C(=O)N1CCCSC1=Nc1ccccc1
COCCN1CCN(c2c(C)c(C)nc3cc(-c4cccc(OC)c4)nn23)CC1
C=CCN1C(=O)C2(/C(=C(\O)c3ccc4c(c3)OCCO4)C(=O)C(=O)N2CCCOC)c2ccccc21 (stereo unspecified)
C=CCOc1nc(N2CCCC2)nc(N2CCCC2)n1
O=C(c1cccc2c1C(=O)N(Cc1cccnc1)C2)N1CCN(c2ccccc2)CC1
Cc1nnc2ccc(N3CCC4(CC3)OCCO4)nn12
Cc1nc(CCNS(=O)(=O)c2cccs2)cs1
CC(O)CN1C(=O)C(CC(=O)Nc2ccc(Cl)cc2)SC1=Nc1ccccc1 (stereo unspecified)
CCn1c(SCC(=O)C(C)(C)C)nnc1-c1cnccn1
c1ccc(CCNc2ccc3nncn3n2)cc1
O=C(NCc1nc2ccccc2[nH]1)c1ccc(Cl)c(S(=O)(=O)N2CCCC2)c1
Cc1cccc(Nc2nc(N)nc(CN3CCC(C(N)=O)CC3)n2)c1C
O=C(Nc1cccc(NC(=O)c2ccco2)c1)c1ccc2c(c1)OCO2
COc1ccccc1OCCn1c(=O)sc2ccccc21
O=C(Cc1ccccc1)Nc1ccc(CN2CCOCC2)cc1
Cc1ccc2[nH]c(=O)c3cc(C(=O)NCCN4CCN(C)CC4)sc3c2c1
CCOC(=O)N1CCN(C(=O)CSc2cc(C)nc3c(-c4ccccc4OC)c(C)nn23)CC1
COc1ccc(-c2nc(C#N)c(N3CCN(c4ccccc4)CC3)o2)cc1
CC(C)CNC(=O)c1ccccc1NC(=O)c1ccc(CN2CCOCC2)cc1
CCCN1CCN(CCCNC(=O)C2CCCN(c3nc4ccc(OCC)cc4s3)C2)CC1 (stereo unspecified)
CC(C)N(C(=O)N1CCC(c2nc(-c3ccncc3)no2)CC1)C(C)C
O=C(CN1C(=O)CC(c2ccco2)Sc2ccccc21)Nc1ccccc1F (stereo unspecified)
CC(O)c1c(OCc2ccccc2)ncnc1OCc1ccccc1 (stereo unspecified)
O=C(O)c1cc2c(s1)CCCC2
CCOC(=O)CN1CC23C=CC(O2)C(C(=O)NC2CCCC2)C3C1=O (stereo unspecified)
CCOc1ccc2cc(C#N)c(SCC(=O)N3CCC(C)CC3)nc2c1
CC(=O)Nc1sc2c(c1C#N)CCCCC2
CCCOc1ccc(S(=O)(=O)NCCCN2CCOCC2)c2ccccc12
O=C(Cn1ccc2ccccc2c1=O)Nc1ccc2c(c1)OCO2
CCOCCn1cnc2sc(C(=O)Nc3nc(C)c(C(=O)OCC)s3)c(C)c2c1=O
Nc1nc2ccccc2n1C(=O)CCc1ccccc1
Cc1sc2nc(CN3CCN(S(=O)(=O)c4cccc5nonc45)CC3)[nH]c(=O)c2c1C
O=C(CN1CCC(n2nnc3ccccc32)CC1)Nc1ccc2c(c1)CCC2
O=C(Nc1ncc(Cc2ccccc2)s1)C1CCCO1 (stereo unspecified)
O=C(Cc1c(F)cccc1Cl)Nc1ccncc1
CCCCCCc1ccc(-c2ncc(N)cn2)cc1
CCc1nnc(NC(=O)CSc2nnc(-c3ccoc3C)n2CC(C)C)s1
COc1nc(C)ccc1-c1noc(-c2ccncc2)n1
Cc1noc(/C=C/N(C)C)c1S(=O)(=O)N1CCc2ccccc21
O=C(Nc1ccc2c(c1)OCCO2)c1cnc2n(c1=O)CCS2
Cc1[nH]nc(N=CC2=C(O)CC(C)(C)CC2=O)c1-c1ccccc1
Cc1csc(SCCn2c(N3CCCC3)nc3c2c(=O)[nH]c(=O)n3C)n1
O=C(Nc1ccccc1Cl)c1c(F)c(F)c(F)c(F)c1F
O=C(COc1nnnc2ccccc12)N1CCCc2ccccc21
CC1(C)CC(=O)c2cnc(NCc3ccco3)nc2C1
COC(=O)C1=C(C)OC(N)=C(C#N)C1c1c(C)nn(-c2ccccc2)c1Cl (stereo unspecified)
CCCNC(=O)c1cc(S(=O)(=O)N2CCc3ccccc32)ccc1F
O=C(CSc1ncc(-c2ccc(F)cc2)[nH]1)N1CCCCC1
CC(C)OC(=O)CSc1nnc(-c2ccc(O)cc2)n1Cc1ccccc1
CSC1CCCCC1(O)CSc1nc2c(cc1C#N)CCCC2 (stereo unspecified)
Cc1cc(C)cc(NC(=O)C2CCCN(c3nccc(C)n3)C2)c1 (stereo unspecified)
Cn1c(/C=N/n2cnnc2)nc2ccccc21
Cc1ccccc1NC(=O)C1CCN(c2cnccn2)CC1
O=C(Nc1cccnc1)Nc1ccc(F)c(Cl)c1
C(=C\c1ccccc1)/CN1CCN(Cc2ccc3c(c2)OCCO3)CC1
CCOC(=O)N1CCN(CCC(=O)c2ccc(Cl)cc2)CC1
CCOC(=O)CSc1nc2ccccc2n1CC(=O)N1CCN(c2ccccc2)CC1
COc1ccccc1C(=O)NCC(=O)Nc1ccccc1
CCC(C)(C)NC(=O)CN(C(=O)c1snc(C(N)=O)c1N)c1ccc2c(c1)OCO2
COC(=O)c1ccccc1NC(=O)C1CC(=O)N(c2ccc(F)cc2)C1 (stereo unspecified)
Cc1cc(Cl)c(S(=O)(=O)N2CCN(c3ccc(F)cc3)CC2)cc1OCC(N)=O
Cc1ccc(-n2nnnc2SCC(=O)N2CCN(C(=O)c3ccco3)CC2)c(C)c1
O=S(CC(O)COCc1ccc(Cl)cc1)c1ccccn1 (stereo unspecified)
